High-throughput results as filed in PubChem BioAssay.
Most compounds without a hit are left out; they make up all but 0.7% or so of the library.
Mtb hypoxia rep = inhibitors of hypoxia-regulated fluorescent reporter in Mycobacterium tuberculosis; 300,000 tested, 0.1% active; M. tuberculosis hypoxia-regulated fluorescent reporter, fluorescence; fluorescence inhibition, % (no concentration beside the values); in the data active = fluorescence inhibition mostly above about 23%, no sharp cut-off; inactive = mostly below about 17%
FadD28 FP inh = inhibitors of Mycobacterium tuberculosis FadD28 bisubstrate binding; 360,000 tested, 0.22% active; inhibition, % at 12.5 µM; FadD28 bisubstrate probe binding, fluorescence polarization; in the data active = inhibition above about 8.5%, passing the limit was not always enough
DUSP3 inh = blocks human VHR1 dual specificity phosphatase; recombinant VHR phosphatase, pNPP absorbance; inhibition, % at 13.3 µM; 290,000 tested, 0.52% active; in the data active = inhibition above about 50%
Target sequence (P51452 whole entry, looked up): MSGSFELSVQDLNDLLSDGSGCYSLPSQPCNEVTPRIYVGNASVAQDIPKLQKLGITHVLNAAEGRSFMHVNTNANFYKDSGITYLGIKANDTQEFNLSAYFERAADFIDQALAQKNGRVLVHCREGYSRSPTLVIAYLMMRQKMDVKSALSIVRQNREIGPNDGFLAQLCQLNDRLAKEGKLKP
3CLpro inhibitor = SARS-CoV 3CLpro protease inhibition. inhibition, % at 6 µM. 290,000 tested, 0.14% active. AID 1706. recombinant SARS-CoV 3CLpro, quenched FRET peptide cleavage; in the data active = inhibition above about 12%
BioA inh = blocks M. tuberculosis BioA enzyme activity | AID 602481 | purified M. tuberculosis BioA enzyme, plate reader | 360,000 tested, 0.096% active | inhibition, % at 9.99 µM; in the data active = inhibition above about 40%
* marks the source's active call; other numbers are inactive results.

What do the screens show for `Cc1ccc2nc3c(c(N)c2c1)CCN3c1ccccc1`?
Mtb hypoxia rep: -4; FadD28 FP inh: -3; DUSP3 inh: 11; 3CLpro inhibitor: 6; BioA inh: 4

Results for O=S(=O)(c1ccccc1)N1N=C(c2ccccc2)CC1c1ccccc1F (centres undefined) ?
Mtb hypoxia rep: -3; FadD28 FP inh: -1; DUSP3 inh: 53*; 3CLpro inhibitor: 0

Results for Oc1ccc(/C=N/N(Cc2ccccc2)c2ccccc2)c(O)c1O ?
FadD28 FP inh: 16*; DUSP3 inh: 10; 3CLpro inhibitor: 7

What do the screens show for `CC(=O)Nc1cccc(/C(C)=N/Nc2ccc(S(=O)(=O)Nc3ccccc3C(=O)O)cc2[N+](=O)[O-])c1`?
FadD28 FP inh: 19*; BioA inh: 11

What do the screens show for `Cc1ccc(-c2cc(C(=O)Nc3ccc(S(=O)(=O)Nc4onc(C)c4C)cc3)[nH]n2)c(O)c1`?
Mtb hypoxia rep: 15; FadD28 FP inh: 14*; DUSP3 inh: 25; 3CLpro inhibitor: 1; BioA inh: 3

How did CCCN1CC(CSC)CC2c3cccc4[nH]cc(c34)CC21 (centres undefined) do in these assays?
Mtb hypoxia rep: -18

Results for NCCCCC1CNC(=S)N1CCCCC1CCCCC1 (centres undefined) ?
Mtb hypoxia rep: 7

Results for COc1ccc(CC(=O)Nc2nnc(SCc3ccccc3)s2)cc1S(=O)(=O)N1CCOCC1 ?
FadD28 FP inh: 13*; DUSP3 inh: 40; 3CLpro inhibitor: 9; BioA inh: -2

How did Cc1ccc(CC(=O)NN=Cc2ccc3c(c2)OCO3)cc1 do in these assays?
Mtb hypoxia rep: 7

What do the screens show for `CCn1c(=N)n(CC(O)c2ccco2)c2ccccc21` (centres undefined)?
Mtb hypoxia rep: -11; FadD28 FP inh: -1; DUSP3 inh: -20; 3CLpro inhibitor: -2; BioA inh: -2

How did Cc1ccc(CSCCNC(=O)c2ccc(N(C)S(=O)(=O)c3ccccc3)cc2)cc1 do in these assays?
Mtb hypoxia rep: 19; FadD28 FP inh: 8.8*; DUSP3 inh: -11; 3CLpro inhibitor: -4

Results for CCc1ccc(Nc2cc(=O)n(C3CCCCC3)c(=O)[nH]2)cc1 ?
FadD28 FP inh: -1; DUSP3 inh: 6; 3CLpro inhibitor: -8; BioA inh: 0

Results for O=c1[nH][nH]c2c(N=Cc3ccccc3O)ccc(F)c12 ?
Mtb hypoxia rep: 0; FadD28 FP inh: 16*; DUSP3 inh: 52*; 3CLpro inhibitor: 1; BioA inh: 1

What do the screens show for `Cc1ccc(N2CC(C(=O)NC(C)CCc3ccccc3)CC2=O)cc1` (centres undefined)?
Mtb hypoxia rep: -2; FadD28 FP inh: -2; DUSP3 inh: 53*; 3CLpro inhibitor: -3; BioA inh: -1

Results for O=C(NCc1ccc(F)cc1)C(Cc1ccccc1)NS(=O)(=O)c1cccs1 (centres undefined) ?
Mtb hypoxia rep: 11; FadD28 FP inh: 25*; DUSP3 inh: 17; 3CLpro inhibitor: 6; BioA inh: -1

Results for Cn1ccnc1C(=NNC(=O)c1ccccc1)c1cccc([N+](=O)[O-])c1 ?
Mtb hypoxia rep: 14

How did COc1ccccc1N1CCN(C2CCCN(C(=O)C3=NN(C)C(=O)CC3)C2)CC1 (centres undefined) do in these assays?
Mtb hypoxia rep: 10; FadD28 FP inh: -1; DUSP3 inh: 52*; 3CLpro inhibitor: -1; BioA inh: 0

How did CC(=O)Nc1ccc(N=C(C2=C(O)c3ccccc3C2=O)c2ccccc2)cc1 do in these assays?
Mtb hypoxia rep: -4; FadD28 FP inh: 14*; DUSP3 inh: 22; 3CLpro inhibitor: 2

Results for O=C(NN=Cc1cccc([N+](=O)[O-])c1)c1cc(-c2ccccc2)nc2ccccc12 ?
Mtb hypoxia rep: 0

What do the screens show for `Cc1ccc(NC(=O)CN2C(=O)S/C(=C\c3cc(C)n(-c4cccc(C(=O)O)c4)c3C)C2=O)cc1`?
FadD28 FP inh: 43*; DUSP3 inh: 9; 3CLpro inhibitor: 7

What do the screens show for `COc1ccc(NC(=O)CC(=O)Nc2ccc(OC)cc2OC)c(OC)c1`?
Mtb hypoxia rep: 2; FadD28 FP inh: -3; DUSP3 inh: -5; 3CLpro inhibitor: -5; BioA inh: 1

What do the screens show for `CCCN(CC(=O)Nc1ccccc1C)C(=O)CCl`?
Mtb hypoxia rep: 35*; FadD28 FP inh: inconclusive; DUSP3 inh: -2; 3CLpro inhibitor: 0; BioA inh: -1

What do the screens show for `O=C1NC(=O)C(=Cc2ccco2)N1`?
Mtb hypoxia rep: 23

Results for CCOC(=O)c1c(NC(=O)CN2CCCCC2)sc(CN(C)C)c1-c1ccccc1 ?
Mtb hypoxia rep: -1; FadD28 FP inh: -1; DUSP3 inh: 29; 3CLpro inhibitor: 2

How did COC(=O)C(CC(C)C)NCc1cccc(CNC(CC(C)C)C(=O)OC)c1 (centres undefined) do in these assays?
Mtb hypoxia rep: -6

What do the screens show for `CCOc1cc(C=N/N=C2/NC(=O)C(CC(=O)O)S2)ccc1OCc1ccc(Cl)cc1` (centres undefined)?
Mtb hypoxia rep: -3

How did Cc1ccc(OCCNC(=O)c2cc(=O)[nH]c3ccccc23)cc1 do in these assays?
Mtb hypoxia rep: 3; FadD28 FP inh: -3; DUSP3 inh: 11; 3CLpro inhibitor: 3

How did CCOC1OC(C(=O)NCc2ccccc2)=CC(c2ccc(C(F)(F)F)cc2)C1CCCO (centres undefined) do in these assays?
Mtb hypoxia rep: 5

What do the screens show for `Cc1cc(N/N=C/c2ccccc2O)c2ccccc2n1`?
FadD28 FP inh: -9; DUSP3 inh: 12; 3CLpro inhibitor: -6; BioA inh: 1

What do the screens show for `CCc1cccc(NC(=O)Cn2c(=O)oc3cc(S(=O)(=O)N4CCOCC4)ccc32)c1`?
Mtb hypoxia rep: -5; FadD28 FP inh: 41*; DUSP3 inh: -2; 3CLpro inhibitor: -1; BioA inh: 1

Results for Cc1cccc(NC(=O)CCC2CCN(C(=O)c3ccc(C)s3)CC2)c1 ?
Mtb hypoxia rep: -4; FadD28 FP inh: -5; DUSP3 inh: 60*; 3CLpro inhibitor: 1

Results for COc1ccccc1CN1CCNC(=O)C1CC(=O)NCCCn1cccn1 (centres undefined) ?
Mtb hypoxia rep: 4; FadD28 FP inh: -2; DUSP3 inh: 8; 3CLpro inhibitor: -1

How did COc1cc(NC(=O)COn2nnc3ccc(S(C)(=O)=O)cc32)cc(OC)c1 do in these assays?
Mtb hypoxia rep: 8; FadD28 FP inh: -5; DUSP3 inh: 5; 3CLpro inhibitor: 6; BioA inh: 1

How did Cc1cc(C(=O)Nc2ccc(Br)cc2F)n(-c2ccccc2)n1 do in these assays?
Mtb hypoxia rep: 8; FadD28 FP inh: -2; DUSP3 inh: 58*; 3CLpro inhibitor: -4

What do the screens show for `COc1ccc([N+](=O)[O-])cc1NC(=O)Cn1ccsc1=N`?
Mtb hypoxia rep: 6; FadD28 FP inh: 0; DUSP3 inh: 51*; 3CLpro inhibitor: 2; BioA inh: 2

Results for CN(Cc1nc(-c2ccncc2)no1)S(=O)(=O)c1ccc(Br)cc1 ?
Mtb hypoxia rep: 16; FadD28 FP inh: -3; DUSP3 inh: 16; 3CLpro inhibitor: -7; BioA inh: 3

Results for Cc1cc(C)n(-c2cc(C(=O)O)cc(C(=O)O)c2)n1 ?
Mtb hypoxia rep: -7; FadD28 FP inh: 0; DUSP3 inh: 53*; 3CLpro inhibitor: 3
